Experimental data taken from the OligoGym collection.

Biological target: RNF113A
Experiment: pooled miR-30 sensor sort-seq; sequence = guide strand
Settings: shRNA
Note: reference of the scale not given here.

Sequence | sensor-assay potency score (higher = more potent)
TAGATCTTGTCATCCTCCTTGC | 0.184
TTCGTCGCTACTGCTGCCGCTT | -0.608
TTTTCCTCTTCCTCTTCGCTGC | -0.23
ATAGATCTTGTCATCCTCCTTG | 0.536
TTAGCAATCAATTCTTTCGCTG | 0.0148
TAGCAATCAATTCTTTCGCTGG | 0.133
TTTACCACTGTCACGGGTCTTC | -0.541
TTCGCTGCTCAAGTCGCCGTAA | -0.391
TACTGCTGCCGCTTTCTCCGGG | -0.242
TAGTTTAGCAATCAATTCTTTC | -0.827
TAGCTCGATGCTTCTCTAGTTT | -0.684
TTTTCCGGTCGAACCACAGTGC | -0.536

Biological target: RNF122
Experiment: as above
Settings: shRNA

Sequence | sensor-assay potency score (higher = more potent)
TATATCCGTATCGCTCACTCTG | -0.842
AAGTCTTCCAGACAGACTGCGC | -0.854
ATAATTGTAACTTCTTGGCATC | -0.737
TTTCACCAGACACTTGCGGTGA | -0.949
TAACTTCTTGGCATCACCTTTA | -0.252
TATAATTGTAACTTCTTGGCAT | 0.823
TTTGCTGATAAAATAGCAGCAG | -0.0269
TAGAATCCCAATGTTCTGCGTG | 0.594
